Experimental data reported in PubChem BioAssay (EPA / NIEHS).
Several values for one entry are separate records, joined by “and”; a condition that tells them apart may be missing. Equal values may be shown once. The source holds several records for some structures; these can differ, active in one and inactive in another. Activity calls are given as the source filed them. How the source made its calls: active means hit-call score of the fitted dose curve at least 0.9, where 1 is the maximum; inactive means score below 0.9.

How the values were obtained:
[1] = read-out: Intercellular Adhesion Molecule 1 (ICAM1), ICAM1 (gene 3383); test: BSK_BE3C_ICAM1: BioMAP Diversity Plus: BE3C Assay for Intercellular Adhesion Molecule 1 (ICAM1) Biomarker Activity (AID 2284278); conditions: primary human bronchial epithelial cells;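 on outcome: cell-surface ICAM-1 protein level quantified by ELISA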
Procedure, shortened: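 Here, ICAM-1 levels on confluent human bronchial epithelial primary cells are read by ELISA at 24 h after chemical dosing. Parallel SRB staining (0.1% after 10% TCA fixation, 560 nm) checks cytotoxicity.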

[2] = read-out: Interferon-inducible T-cell alpha chemoattractant (ITAC), CXCL11 (gene 6373); test: BSK_BE3C_ITAC: BioMAP Diversity Plus: BE3C Assay for Interferon-inducible T-cell alpha chemoattractant (ITAC) Biomarker Activity (AID 2284279); conditions: primary human bronchial epithelial cells
Procedure, shortened: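 BE3C cells (human primary bronchial epithelium), 24 h compound exposure, I-TAC by ELISA, DMSO = negative control/baseline, positive fitting direction.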

[3] = read-out: Interleukin-8 (IL8), CXCL8 (gene 3576); test: BSK_BE3C_IL8: BioMAP Diversity Plus: BE3C Assay for Interleukin-8 (IL8) Biomarker Activity (AID 2284280); conditions: primary human bronchial epithelial cells
Procedure, shortened: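 Measured at 24 h after treatment, IL-8 from human primary bronchial epithelial cells is determined by ELISA, and the response is modelled as increasing relative to DMSO negative control.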

[4] = read-out: Epidermal growth factor receptor (EGFR), EGFR (gene 1956); test: BSK_BE3C_EGFR: BioMAP Diversity Plus: BE3C Assay for Epidermal growth factor receptor (EGFR) Biomarker Activity (AID 2284281); conditions: primary human bronchial epithelial cells
Procedure, shortened: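 Measured 24 h after dosing in primary human bronchial epithelial cultures, EGFR was read by ELISA; gain of signal over DMSO control defined activity.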

KRT18 (gene 3875) = test: BSK_BE3C_Keratin818: BioMAP Diversity Plus: BE3C Assay for Keratin 818 Biomarker Activity (AID 2284282); conditions: primary human bronchial epithelial cells
Procedure, shortened: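 Keratin 8/18 levels, detected by ELISA, served as the endpoint after 24 h chemical exposure of primary human bronchial epithelial cells. Gain of signal relative to DMSO negative control defined activity.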

[5] = read-out: Matrix Metallopeptidase 9 (MMP9), MMP9 (gene 4318); test: BSK_BE3C_MMP9: BioMAP Diversity Plus: BE3C Assay for Matrix Metallopeptidase 9 (MMP9) Biomarker Activity (AID 2284283); conditions: primary human bronchial epithelial cells
Procedure, shortened: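 ELISA read-out of MMP-9 after 24 h compound exposure of human lung bronchial epithelial primary cells (BE3C). Fit in gain direction vs DMSO negative control; total protein by SRB in parallel cultures flagged overt cytotoxicity.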

[6] = read-out: Plasminogen activator inhibitor-1 (PAI1), SERPINE1 (gene 5054); test: BSK_CASM3C_PAI1: BioMAP Diversity Plus: CASM3C Assay for Plasminogen activator inhibitor-1 (PAI1) Biomarker Activity (AID 2284284); conditions: primary human coronary artery smooth muscle cells
[7] = read-out: Monocyte Chemoattractant Protein-1 (MCP1), CCL2 (gene 6347); test: BSK_hDFCGF_MCP1: BioMAP Diversity Plus: hDFCGF Assay for Monocyte Chemoattractant Protein-1 (MCP1) Biomarker Activity (AID 2284285); conditions: primary human foreskin fibroblasts
Procedure, shortened: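 MCP-1 ELISA readout was taken 24 hours after dosing primary human dermal fibroblasts in the hDFCGF system, with DMSO as baseline. Parallel sulforhodamine B staining of total protein tracked overt cytotoxicity.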

[8] = read-out: Intercellular Adhesion Molecule 1 (ICAM1), ICAM1 (gene 3383); test: BSK_hDFCGF_ICAM1: BioMAP Diversity Plus: hDFCGF Assay for Intercellular Adhesion Molecule 1 (ICAM1) Biomarker Activity (AID 2284287); conditions: primary human foreskin fibroblasts
Procedure, shortened: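 ICAM-1 ELISA readout 24 h after dosing, DMSO as baseline, in human dermal foreskin fibroblast cultures. Cytotoxicity checked in parallel wells by SRB staining (0.1% SRB, 10% TCA fixation, 560 nm).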

[9] = read-out: TIMP metallopeptidase inhibitor 2 (TIMP2), TIMP2 (gene 7077); test: BSK_hDFCGF_TIMP2: BioMAP Diversity Plus: hDFCGF Assay for TIMP metallopeptidase inhibitor 2 (TIMP2) Biomarker Activity (AID 2284289); conditions: primary human foreskin fibroblasts
Procedure, shortened: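 Primary human foreskin fibroblasts in the hDFCGF system, dosed for 24 h; TIMP-2 level measured by ELISA, fitted in the positive direction against DMSO; cytotoxicity checked in parallel by sulforhodamine B total protein staining.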

[10] = read-out: Tissue plasminogen activator (tPA), PLAT (gene 5327); test: BSK_BF4T_tPA: BioMAP Diversity Plus: BF4T Assay for Tissue plasminogen activator (tPA) Biomarker Activity (AID 2284272); conditions: primary human bronchial epithelial cells with fibroblasts
Procedure, shortened: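 tPA level quantified by ELISA at 24 h post-treatment in bronchial epithelial/dermal fibroblast co-cultures, gain of signal scored against DMSO baseline. Parallel cultures stained with 0.1% SRB (560 nm) to flag overt cytotoxicity.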

[11] = read-out: Plasminogen Activator Inhibitor-1 (PAI1), SERPINE1 (gene 5054); test: BSK_BF4T_PAI1: BioMAP Diversity Plus: BF4T Assay for Plasminogen Activator Inhibitor-1 (PAI1) Biomarker Activity (AID 2284273); conditions: primary human bronchial epithelial cells with fibroblasts
Procedure, shortened: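 PAI-1 levels quantified by ELISA 24 h post-dosing in bronchial epithelial cell plus dermal fibroblast cultures. Signal gain referenced to DMSO baseline. Sulforhodamine B total-protein staining of parallel wells checked cytotoxicity.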

[12] = BSK_BF4T_SRB: Viability Assessment in the BioMAP Diversity Plus: BF4T Assay (AID 2284274); conditions: primary human bronchial epithelial cells with fibroblasts;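 on AC50: measured 24 h after compound addition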
Procedure, shortened: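 Cytotoxicity measured as total protein: cells fixed with 10% TCA, stained with 0.1% SRB, read at 560 nm. Bronchial epithelial/dermal fibroblast co-culture, 24 h after dosing, with positive-direction fitting relative to DMSO.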

[13] = read-out: urokinase Plasminogen Activator (uPA), PLAU (gene 5328); test: BSK_BF4T_uPA: BioMAP Diversity Plus: BF4T Assay for urokinase Plasminogen Activator (uPA) Biomarker Activity (AID 2284275); conditions: primary human bronchial epithelial cells with fibroblasts
Procedure, shortened: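 uPA levels measured by ELISA at 24 hours in BF4T cultures (bronchial epithelial cells plus dermal fibroblasts) and compared with DMSO; cytotoxicity tracked in parallel cultures by sulforhodamine B staining.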

[14] = read-out: Matrix Metallopeptidase 9 (MMP9), MMP9 (gene 4318); test: BSK_BF4T_MMP9: BioMAP Diversity Plus: BF4T Assay for Matrix Metallopeptidase 9 (MMP9) Biomarker Activity (AID 2284276); conditions: primary human bronchial epithelial cells with fibroblasts
Procedure, shortened: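 MMP-9 levels were measured by ELISA after 24 h exposure of bronchial epithelial cell/dermal fibroblast co-cultures, with DMSO as baseline. Parallel cultures were stained with 0.1% SRB after TCA fixation, read at 560 nm, to flag overt cytotoxicity.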

[15] = read-out: Interleukin-8 (IL8), CXCL8 (gene 3576); test: BSK_IMphg_IL8: BioMAP Diversity Plus: IMphg Assay for Interleukin-8 (IL8) Biomarker Activity (AID 2284277); conditions: primary human endothelial cells with macrophages
Procedure, shortened: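 IL-8 levels were measured by ELISA 24 h after dosing in primary human venular endothelial cell–macrophage cultures, referenced to DMSO; parallel SRB staining monitored overt cytotoxicity.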

[16] = read-out: Vascular cell adhesion molecule 1 (VCAM1), VCAM1 (gene 7412); test: BSK_IMphg_VCAM1: BioMAP Diversity Plus: IMphg Assay for Vascular cell adhesion molecule 1 (VCAM1) Biomarker Activity (AID 2284286); conditions: primary human endothelial cells with macrophages
Procedure, shortened: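 ELISA read-out of VCAM-1 on venular endothelial cell/macrophage co-cultures at 24 h post-treatment, with DMSO as baseline and positive-direction fitting. Parallel sulforhodamine B total-protein staining (560 nm) served as the overt cytotoxicity measure.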

CD40, CD40 (gene 958) = test: BSK_IMphg_CD40: BioMAP Diversity Plus: IMphg Assay for CD40 Biomarker Activity (AID 2284288); conditions: primary human endothelial cells with macrophages
Procedure, shortened: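 ELISA read-out of cell-surface CD40 at 24 h in human venular endothelial cell/macrophage co-cultures. Activity fitted in the positive direction against DMSO; parallel SRB staining (560 nm) gauges overt cytotoxicity.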

[17] = read-out: Interleukin-1 alpha (IL1a), IL1A (gene 3552); test: BSK_IMphg_IL1a: BioMAP Diversity Plus: IMphg Assay for Interleukin-1 alpha (IL1a) Biomarker Activity (AID 2284290); conditions: primary human endothelial cells with macrophages
Procedure, shortened: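 IL-1α is quantified by ELISA at 24 h in the endothelial/macrophage IMphg co-culture, with gain of signal fitted relative to DMSO. Parallel SRB total-protein staining flags overt toxicity.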

[18] = read-out: E-selectin (Homo sapiens) (UniProt P16581); test: BSK_IMphg_ESelectin: BioMAP Diversity Plus: IMphg Assay for Eselectin Biomarker Activity (AID 2284291); conditions: primary human endothelial cells with macrophages
Procedure, shortened: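 Analysed against DMSO baseline in the positive fitting direction, this endpoint is an ELISA read of E-selectin. It comes from human venular endothelial cells co-cultured with macrophages, sampled 24 h post-dose.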

E-selectin (Homo sapiens), sequence (P16581 whole entry, looked up): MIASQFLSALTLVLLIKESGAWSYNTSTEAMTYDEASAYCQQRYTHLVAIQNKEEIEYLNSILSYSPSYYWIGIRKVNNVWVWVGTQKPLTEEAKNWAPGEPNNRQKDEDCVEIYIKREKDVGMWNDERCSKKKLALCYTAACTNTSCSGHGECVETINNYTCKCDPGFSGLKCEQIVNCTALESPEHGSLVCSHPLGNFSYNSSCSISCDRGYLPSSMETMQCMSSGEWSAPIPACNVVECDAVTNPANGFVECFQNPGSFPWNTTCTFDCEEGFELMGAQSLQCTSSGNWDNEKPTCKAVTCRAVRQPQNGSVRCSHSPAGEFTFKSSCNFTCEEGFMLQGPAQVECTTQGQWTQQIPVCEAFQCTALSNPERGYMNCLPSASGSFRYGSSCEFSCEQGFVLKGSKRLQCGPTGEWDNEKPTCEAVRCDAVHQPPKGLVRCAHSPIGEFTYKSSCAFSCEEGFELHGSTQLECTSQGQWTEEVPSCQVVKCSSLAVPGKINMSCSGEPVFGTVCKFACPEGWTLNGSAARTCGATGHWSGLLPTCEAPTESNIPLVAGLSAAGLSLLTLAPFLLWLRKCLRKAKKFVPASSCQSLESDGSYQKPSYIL

## CC(=O)OC(c1ccccc1)C(Cl)(Cl)Cl (stereo not drawn)
[1]
  outcome: inactive
[2]
  outcome: inactive
[3]
  outcome: inactive
[4]
  outcome: inactive
KRT18 (gene 3875)
  outcome: inactive
[5]
  outcome: inactive
[6]
  outcome: inactive
[7]
  outcome: inactive
[8]
  outcome: inactive
[9]
  outcome: inactive

## COC(=O)Cc1ccccc1
[1]
  outcome: inactive
[2]
  outcome: inactive
[3]
  outcome: inactive
[4]
  outcome: inactive
KRT18 (gene 3875)
  outcome: inactive
[5]
  outcome: inactive
[6]
  outcome: inactive
[7]
  outcome: inactive
[8]
  outcome: inactive
[9]
  outcome: inactive

## O=C(O)C(F)(F)C(F)(F)C(F)(F)C(F)(F)C(F)(F)C(F)(F)C(F)(F)C(F)(F)C(F)(F)C(F)(F)F
[10]
  AC50: 4.42 µM (active) and 5.58 µM (active)
[11]
  AC50: 5.2 µM (active) and 6.13 µM (active)
[12]
  AC50: 5.49 µM (active) and 5.63 µM (active)
[13]
  AC50: 6.49 µM (active) and 6.17 µM (active)
[14]
  AC50: 4.36 µM (active) and 5.37 µM (active)
[15]
  outcome: inactive
[1]
  AC50: 5.73 µM (active) and 6.33 µM (active)
[2]
  AC50: 2.65 µM (active) and 2.84 µM (active)
[3]
  AC50: 4.19 µM (active) and 3.81 µM (active)
[4]
  AC50: 4.31 µM (active) and 2.34 µM (active)
KRT18 (gene 3875)
  AC50: 4.21 µM (active) and 5.29 µM (active)
[5]
  AC50: 3.77 µM (active) and 3.33 µM (active)
[6]
  outcome: inactive
[7]
  AC50: 5.24 µM (active) and 5.63 µM (active)
[16]
  outcome: inactive
[8]
  AC50: 5.12 µM (active) and 5.47 µM (active)
CD40, CD40 (gene 958)
  outcome: inactive
[9]
  AC50: 6.09 µM (active) and 5.21 µM (active)
[17]
  outcome: inactive
[18]
  outcome: inactive

## O=C(O)C(F)(F)C(F)(F)C(F)(F)C(F)(F)C(F)(F)C(F)(F)F
[10]
  outcome: inactive
[11]
  outcome: inactive
[12]
  outcome: inactive
[13]
  outcome: inactive
[14]
  AC50: 24.6 µM (active)
  outcome: inactive
[15]
  AC50: 40.5 µM (active)
  outcome: inactive
[1]
  outcome: inactive
[2]
  outcome: inactive
[3]
  outcome: inactive
[4]
  outcome: inactive
KRT18 (gene 3875)
  outcome: inactive
[5]
  AC50: 30 µM (active)
  outcome: inactive
[6]
  outcome: inactive
[7]
  outcome: inactive
[16]
  outcome: inactive
[8]
  outcome: inactive
CD40, CD40 (gene 958)
  outcome: inactive
[9]
  outcome: inactive
[17]
  outcome: inactive
[18]
  outcome: inactive

## O=C(O)CCC(F)(C(F)(F)F)C(F)(F)F
[10]
  outcome: inactive
[11]
  outcome: inactive
[12]
  outcome: inactive
[13]
  outcome: inactive
[14]
  outcome: inactive
[15]
  outcome: inactive
[1]
  outcome: inactive
[2]
  outcome: inactive
[3]
  outcome: inactive
[4]
  outcome: inactive
KRT18 (gene 3875)
  outcome: inactive
[5]
  outcome: inactive
[6]
  outcome: inactive
[7]
  outcome: inactive
[16]
  outcome: inactive
[8]
  outcome: inactive
CD40, CD40 (gene 958)
  outcome: inactive
[9]
  outcome: inactive
[17]
  outcome: inactive
[18]
  outcome: inactive
